From PubChem BioAssay AID2111 (National Center for Advancing Translational Sciences (NCATS), 2009) come the findings set out here.

Where “and” joins values, the source holds several entries; their conditions need not be identical. Identical values can stand only once. Unmarked numbers belong to inactive results. Calls of active or inactive are those of the source. The call rests on the fitted dose curve; in most records, active means well fitted curve in either direction with a large enough effect; inconclusive means small, poorly fitted or top-dose-only effect; inactive means no such curve, though single readings can be large or run the other way.

In the assay the target is Lysosomal alpha-glucosidase (Homo sapiens) (UniProt P10253). Put plainly: Confirmation of Inhibitors and Activators of Human alpha-Glucosidase From Spleen Homogenate Using an Alternate Red Fluorescent Susbtrate. Conditions: resorufin-glucoside fluorescence; series mostly up to 62.8 µM; activity change, negative = inhibition: at the top concentration. The text has this: NIH Chemical Genomics Center [NCGC] NIH Molecular Libraries Probe Production centers Network [MLPCN] MLPCN Grant: 1R03MH084841-01 Assay Submitter (PI): Wei Zheng NCGC Assay Overview: Alpha-glucosidase is responsible for hydrolysis of terminal, non-reducing 1,4-linked alpha-D-glucose residues with release of alpha-D-glucose. It is a lysosomal hydrolase that is required for the degradation of a small percentage (1-3%) of cellular glycogen in human. Deficiency of this enzyme results in glycogen-storage disease type II (GSDII), also referred to as Pompe disease, an autosomal recessive disorder. Structurally normal glycogen is accumulated in lysosomes and cytoplasm in affected patients, primarily in muscle tissues. Excessive glycogen storage within lysosomes may interrupt normal functioning of other organelles and leads to cellular injury. In turn, this leads to enlargement and dysfunction of the entire organ involved (eg, cardiomyopathy and muscle weakness). It has reported that the improper folding and trafficking of alpha-glucosidase resultinged from the genetic mutations may account for a significant number of Pomrope patients. […] We optimized this alpha-glucosidase assay in 1536-well plate format for identifying the novel small molecule inhibitors with the structures other than the sugar analogs in order to develop the new pharmacological chaperones. In particular, this assay is directed towards discovering compounds active in a more natural setting, tissue homogenate, that may have been missed by screens of the purified enzyme under more stringent conditions. This assay attempted to confirm hits from the primary screening using an alternate fluor than the primary screen used.
NCGC Assay Protocol Summary: This is a fluorogenic enzyme assay with Resorufin-alpha-D-glucopyranoside as the substrate and human spleen homogenate containing alpha-glucosidase as the enzyme preparation. Upon hydrolysis of this fluorogenic substrate, the resulting product, resorufin (which excites at 573 nm and emits at 610 nm) can be detected by a fluorescence plate reader. Data were normalized to the controls for basal activity (without enzyme) and 100% activity (with enzyme). The AC50 values were determined from concentration-response data modeled with the standard Hill equation. Assay buffer: 50 mM citric acid (titrated with potassium phosphate to pH 5.0), 0.01% Tween-20 (pH 5.0 is an optimal condition for this enzyme assay) 1536-well assay protocol for the alpha-glucosidase from human spleen homogenate: (1) Add 2 ul/well spleen homogenate (1 ug) (2) Add 23 nL compounds in DMSO solution. The final titration was 0.5 nM to 58 uM. (3) Add 2 ul of substrate (1 mM final) (4) Incubate at 37 C for 40 min (5) Add 2 ul stop solution (1M NaOH and 1M Glycine mixture, pH 10) (6) Detect the assay plate in a ViewLux plate reader (PerkinElmer) with […]. Keywords: Alpha-glucosidase, Pompe Disease, pharmacological chaperone, chaperone therapy, high throughput screening, alpha-glucosidase inhibitor, MLSMR, MLSCN, NIH Roadmap, qHTS and NCGC
As to `CCCN1CNc2c(c(=O)[nH]c(=S)n2CCc2cc(Cl)cc(Cl)c2)C1`, the Potency was 12.6 µM (active).
Same read-out and setting: the result for `CCCN1CNc2c(c(=O)[nH]c(=S)n2CCc2ccc3c(c2)OCCO3)C1` reads 8.91 µM (active).
As for `c1csc(-c2nc(NCC3CCCO3)c3ccccc3n2)c1` (stereo not given), the “activity change, negative = inhibition” value was 1.37% [at 32.4 µM].
Same read-out and setting: to `CC(=O)Nc1ccc(S(=O)(=O)N2CCN(c3ccc(C(C)=O)cc3)CC2)cc1` belongs 6%.
For the compound `OCCNc1nc(-c2cccs2)nc2ccccc12`, the “activity change, negative = inhibition” value was 7.11%.
Regarding `O=C1Cc2cc(S(=O)(=O)N3CCN(c4ccc([N+](=O)[O-])cc4)CC3)ccc2N1`, the Potency was 5.8 µM [inhibitor] (active).
As for `CCCN1CNc2c(c(=O)[nH]c(=S)n2CCC)C1`, the “activity change, negative = inhibition” value is -4.56%.
Same read-out and setting: to `CC(=O)c1ccc(N2CCN(S(=O)(=O)c3ccc4c(c3)n(C)c(=O)n4C)CC2)cc1` belongs 0.436%.
Turning to `CCCN1CNc2c(c(=O)[nH]c(=S)n2CCc2cccs2)C1`, the Potency is 31.6 µM (active).
For the compound `CCCN1CNc2c(c(=O)[nH]c(=S)n2CCC(C)C)C1`, the “activity change, negative = inhibition” value was -2.72%.
Consider `CCCN1CNc2c(c(=O)[nH]c(=S)n2CCc2ccc(C)cc2C)C1`, for which the Potency is 11.2 µM (active).
As for `COc1ccc(C#Cc2c[nH]c(=O)c3cncnc23)cc1OC`, the “activity change, negative = inhibition” value is 5.09%.
On to `CCCN1CNc2c(c(=O)[nH]c(=S)n2CCc2ccc(C)cc2)C1`, for which the Potency was 14.1 µM (active).
Turning to `O=C1Cc2cc(S(=O)(=O)N3CCN(c4ccc(F)cc4)CC3)ccc2N1`, the Potency was 59.5 µM [inhibitor] (active).
Regarding `CCCCN1C[C@H](O)[C@@H](O)[C@H](O)[C@H]1CO`, the “activity change, negative = inhibition” value is -94.3%.
On to `O=Cc1ccc(N2CCN(S(=O)(=O)c3ccc4c(c3)CC(=O)N4)CC2)cc1`, for which the Potency was 5.17 µM [inhibitor] (active).
Consider `CCCN1CNc2c(c(=O)[nH]c(=S)n2CCC(C)(C)C)C1`, for which the “activity change, negative = inhibition” value was 2.22%.
On to `COc1ccc(CCn2c3c(c(=O)[nH]c2=S)CN(c2ccccc2)CN3)cc1OC`, for which the Potency was 25.1 µM (active).
Turning to `CC(=O)c1ccc(N2CCN(S(=O)(=O)c3ccc4c(c3)C(Cl)(Cl)C(=O)N4)CC2)cc1`, the Potency is 20.6 µM [inhibitor] (active) and 32.6 µM [inhibitor] (active).
On the same count and under the same terms, the result for `CCCN1CNc2c(c(=O)[nH]c(=S)n2CCc2ccc(OC)cc2)C1` reads 25.1 µM (active).
For the compound `COc1ccc(CCn2c(=S)[nH]c(=O)c3nccnc32)cc1OC`, the “activity change, negative = inhibition” value is 5.44%.
Same read-out and setting: to `CC(=O)c1ccc(N2CCN(S(=O)(=O)c3ccc4[nH]c(=O)oc4c3)CC2)cc1` belongs -4.53%.
The same measure, in the same setting: the result for `COc1ccc(CCn2c(=S)[nH]c(=O)c3c(C)cc(C)nc32)cc1OC` reads 5.96%; that for `O=c1[nH]cc(CCc2ccccc2)c2ncncc12`, -3.53%.
For the compound `CCCN1CNc2c(c(=O)[nH]c(=S)n2CCc2ccc(C)c(C)c2)C1`, the Potency was 7.94 µM (active).
On the same count and under the same terms, the result for `CCCN1CNc2c(c(=O)[nH]c(=S)n2CCc2ccsc2)C1` reads 28.2 µM (active).
In the case of `CC(=O)c1ccc(N2CCN(S(=O)(=O)c3ccc4c(c3)OCC(=O)N4)CC2)cc1`, the “activity change, negative = inhibition” value was 3.49%.
`O=C1Cc2cc(S(=O)(=O)N3CCN(c4ccc(Cl)cc4)CC3)ccc2N1`: the “activity change, negative = inhibition” value was -28.1% [at 130 µM].
On to `COc1ccc(N2CCN(S(=O)(=O)c3ccc4c(c3)CC(=O)N4)CC2)cc1`, for which the Potency was 6.68 µM [inhibitor] (active).
With `O=C1Cc2cc(S(=O)(=O)N3CCNCC3)ccc2N1`, the “activity change, negative = inhibition” value is -0.948%.
As to `CCCN1CNc2c(c(=O)[nH]c(=S)n2CCc2cccc(Cl)c2)C1`, the Potency was 15.8 µM (active).
Turning to `O=C1Cc2cc(S(=O)(=O)N3CCN(c4ccc(CO)cc4)CC3)ccc2N1`, the Potency is 13 µM [inhibitor] (active).
For the compound `CC(=O)N1CCN(c2ccc(NS(=O)(=O)c3ccc4c(c3)CC(=O)N4)cc2)CC1`, the “activity change, negative = inhibition” value is -22.9% [at 130 µM].
The same measure, in the same setting: the result for `Cc1ccc(N2CCN(S(=O)(=O)c3ccc4c(c3)CC(=O)N4)CC2)cc1` reads -15.1% [at 130 µM].
As for `CC(=O)c1ccc(N2CCN(S(=O)(=O)c3ccc4c(c3)CCCC(=O)N4)CC2)cc1`, the “activity change, negative = inhibition” value is -0.443%.
With `CCCN1CNc2c(c(=O)[nH]c(=S)n2CCc2ccc(OCC)c(OCC)c2)C1`, the Potency is 7.94 µM (active).
The same measure, in the same setting: the result for `CC(=O)c1ccc(N2CCN(S(=O)(=O)c3cc4c(cc3Cl)NC(=O)C4)CC2)cc1` reads 4.61 µM [inhibitor] (active) and 3.66 µM [inhibitor] (active); that for `CCCN1CNc2c(c(=O)[nH]c(=S)n2CCc2ccccc2OC)C1`, 14.1 µM (active).
For `CC(=O)c1ccc(N2CCN(S(=O)(=O)c3ccc4c(c3)CC(C)N4C(C)=O)CC2)cc1` (stereo not given), the “activity change, negative = inhibition” value was 11.1%.
The same measure, in the same setting: the result for `CC(=O)c1ccc(N2CCN(S(=O)(=O)c3ccc4c(c3)oc(=O)n4C)CC2)cc1` reads 4.41%.
